Most compounds without a hit are left out; they make up all but 4.6% or so of the library.
TIM10 inh = growth inhibitors of isogenic TIM10 control yeast, primary screen, counter-screen for tim10-1 yeast inhibitor project, luminescence, uHTS; S. cerevisiae TIM10 strain growth, BacTiter-Glo luminescence, 24 h; inhibition, % at 10 µM; hit rate 1.4% among 330,000;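 active = inhibition of 40% or more at the single tested concentration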;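 note: wild-type TIM10 isogenic control strain grown at permissive 25 °C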
NALP3 yeast inh = NALP3 inflammasome inhibitors in reconstituted yeast, primary screen, luminescence, uHTS | hit rate 0.39% among 330,000 | inhibition, % at 10 µM | Yeast reconstituted NLRP3/ASC/caspase-1, beta-gal luminescence, 24 h;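 active = inhibition of 50% or more; inactive = inhibition below 50%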
SKKanGAS inh = S. pyogenes SKKanGAS growth inhibitors in kanamycin, primary screen, streptokinase expression inhibitor project, SKKanGAS strain, BacTiter-Glo luminescence; hit rate 1.3% among 300,000; AID 1662, 2009; 6 h; inhibition, % at 7.5 µM;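 active = mean replicate score, as percent of positive control median, at least 50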;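 note: strain carries kanamycin resistance gene driven by streptokinase promoter and grows in 40 µg/ml kanamycin; loss of luminescence reflects streptokinase promoter inhibition or plain growth inhibition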
tim23-1 inh = growth inhibitors of tim23-1 mutant yeast, primary screen, luminescence, uHTS; inhibition, % at 20 µM; S. cerevisiae tim23-1 growth, BacTiter-Glo luminescence, 24 h; hit rate 1.3% among 330,000;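 active = growth inhibition of the mutant yeast at or above 50%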;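 note: temperature-sensitive mutant grown at 25 °C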
tim10-1 inh = growth inhibitors of tim10-1 mutant yeast, primary screen, luminescence, uHTS. S. cerevisiae tim10-1 ts strain growth, BacTiter-Glo, 24 h. inhibition, % at 20 µM. hit rate 2.2% among 330,000. AID 463190, 2010;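 active = inhibition of at least 40%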;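 note: mutant grown at 25 °C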
tim10-1 confirm = growth inhibitors of tim10-1 mutant yeast, confirmation, single concentration, luminescence, S. cerevisiae | shares compounds with tim10-1 inh | S. cerevisiae tim10-1 ts strain growth, BacTiter-Glo, 24 h | inhibition, % at 20 µM | hit rate 56% among 7,400;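 active = inhibition of yeast growth at or above a set limit in either of two repeat tests at 20 µM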;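 note: tim10-1 mutant grown at permissive 25 °C to find synthetic lethal compounds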
TIM10 conf = growth inhibitors of wild-type TIM10 yeast, confirmation, counter-screen for tim10-1 synthetic lethality project, single concentration, luminescence, S. cerevisiae. shares compounds with TIM10 inh. inhibition, % at 10 µM. S. cerevisiae tim10 strain growth, BacTiter-Glo luminescence, 24 h. AID 463215, 2010. hit rate 63% among 4,600;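 active = inhibition of yeast growth at or above a set limit in either of two replicates at 10 µM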; note: this counterscreen used the strain with wild-type TIM10
Large screens that a line does not name were inactive (follow-up assays come after a bar, where shown).

CCOc1ccc(/C=C2\SC(N3CCc4ccccc4C3)=NC2=O)cc1	TIM10 inh 54, tim10-1 inh 47 | tim10-1 confirm 35 | TIM10 conf inactive
COc1ccc(CNc2nc(Cl)c(C#N)s2)cc1	none
N#Cc1ccccc1NC(=O)COC(=O)c1ccc2c(c1)OCO2	none (no result: SKKanGAS inh)
N#C/C(=C\c1cn[nH]c1-c1ccc(Cl)cc1)C(=O)NC1CC1	none
CSc1ncccc1C(=O)OCC(=O)NCCc1ccccc1	none (no result: SKKanGAS inh)
Cc1cc(C)c(C(=O)/C=C/c2ccc(C(C)C)cc2)c(=O)[nH]1	TIM10 inh 43, tim10-1 inh 49 | tim10-1 confirm 53 | TIM10 conf 37
CN(C)CCCN(C(=O)c1ccc(Br)s1)c1nc2cc3c(cc2s1)OCCO3	TIM10 inh 56, tim10-1 inh 64 | tim10-1 confirm 60 | TIM10 conf 47
COc1ccc(-c2c(C)nn(-c3ccccc3)c2N)cc1	none
Cc1cccc(Nc2sc(C(=O)c3cc4cc(Cl)ccc4o3)c(N)c2C#N)c1	none
CN(CCOc1ccccc1)C(=O)c1cc(S(=O)(=O)N2CCCCC2)ccc1Cl	none
CC1(C)CC(=O)C2=C(C1)Nc1ccccc1N=C2	TIM10 inh 41, tim10-1 inh 49 | tim10-1 confirm 44 | TIM10 conf 34
CCOC(=O)c1sc(Nc2ccc(C)cc2C)nc1C	TIM10 inh 63, tim10-1 inh 48 | tim10-1 confirm inactive | TIM10 conf 40
Oc1ccc(/C=N/Nc2ccc(C(F)(F)F)cn2)cc1	TIM10 inh 48, tim10-1 inh 44 | tim10-1 confirm inactive | TIM10 conf inactive
Oc1ccc(C2Nc3cccc4cccc(c34)N2)c(O)c1	TIM10 inh 41, tim10-1 inh 42 | tim10-1 confirm 44 | TIM10 conf 38
Cc1c(N=NC2=C(O)CCCC2=O)c(=O)n(-c2ccccc2)n1C	none
COc1ccc(/C=C2\CCc3ccccc3C2=O)cc1Cn1cccn1	TIM10 inh 42, tim10-1 inh 43 | tim10-1 confirm 40 | TIM10 conf inactive
COc1ccc(/C=C/C(=O)c2cc(F)ccc2OC(=O)c2ccccc2OC)cc1OC	none (no result: TIM10 inh, NALP3 yeast inh, tim23-1 inh, tim10-1 inh)
O=C(Nc1ccccc1C(=O)NCc1ccccc1)c1ccccc1	TIM10 inh 46, tim10-1 inh 47 (no result: SKKanGAS inh) | tim10-1 confirm 42 | TIM10 conf inactive
CC1(C)CC(=O)N(c2cc(Cl)ccc2Cl)C(=O)C1	none
O=[N+]([O-])CC(c1ccc(F)cc1)c1c[nH]c2ccccc12 (configuration not stated)	TIM10 inh 43, tim10-1 inh 51 | tim10-1 confirm 66 | TIM10 conf 60
Cc1ccc(NC(=O)Cn2sc3nc(C)cc(C)c3c2=O)c(Cl)c1	TIM10 inh 81, tim10-1 inh 86 | tim10-1 confirm 92 | TIM10 conf 96
Cn1c(N)c(C(=O)COC(=O)CCc2nc3ccccc3s2)c(=O)n(C)c1=O	none
CCOC(=O)c1sc(NC(=O)Cc2c(F)cccc2Cl)nc1C	TIM10 inh 44, tim10-1 inh 47 | tim10-1 confirm 43 | TIM10 conf 36
COc1ccc(C(=O)Sc2nncc3ccccc23)cc1	TIM10 inh 42, tim10-1 inh 45 | tim10-1 confirm inactive | TIM10 conf 41
Cc1ccc(NC(=O)CCSc2nnc(C)o2)cc1	none
CCc1nc(CNC(=O)C2CCC(=O)N(Cc3cccc(OC)c3)C2)no1 (configuration not stated)	none
Cc1ccc(NC(=O)NC(=S)NC(=O)c2ccccc2)cc1	none
Cc1ccc(C(=O)NNC(=O)c2ccco2)cc1	none
COc1ccc(CN2[C@@H](CC(C)=O)c3ccc(/C=C/C(C)=O)cc3S2(=O)=O)cc1	TIM10 inh 55, tim10-1 inh 55 | tim10-1 confirm 51 | TIM10 conf 55
O=C(/C=C/c1cc2ccccc2o1)c1ccccc1O	TIM10 inh 58, tim10-1 inh 41 | tim10-1 confirm 49 | TIM10 conf 58
O=[N+]([O-])c1cccc(-c2ccc(/C=N/NC(=S)Nc3cccc(F)c3)o2)c1	TIM10 inh 57, tim10-1 inh 52 | tim10-1 confirm 46 | TIM10 conf 59
O=C(c1ccc(F)cc1)C(CN1CCOCC1)c1ccccc1 (configuration not stated)	TIM10 inh 57, tim10-1 inh 53 | tim10-1 confirm 36 | TIM10 conf 64
CC1=CC(C)(C)N2C(=O)C3(SCC(=O)N3c3ccc(F)cc3)c3cc(C)cc1c32 (configuration not stated)	TIM10 inh 41, tim10-1 inh 46 | tim10-1 confirm inactive | TIM10 conf 37
Oc1ccc(-c2nccc(-c3ccc(Br)cc3)n2)cc1	TIM10 inh 41, tim10-1 inh 47 | tim10-1 confirm 49 | TIM10 conf 64
CCN(CC)c1ccc(/C=N/NC(=S)NCc2ccc(OC)cc2)cc1	TIM10 inh 45, tim10-1 inh 45 | tim10-1 confirm inactive | TIM10 conf 42
CCC(=O)Nc1nc(C)c(-c2csc(Nc3ccccn3)n2)s1	TIM10 inh 42, tim10-1 inh 40 | tim10-1 confirm inactive | TIM10 conf 47
c1ccc(-c2nnc(-c3ccccn3)nc2NC2CCCCC2)cc1	TIM10 inh 67, SKKanGAS inh 104, tim10-1 inh 47 | tim10-1 confirm 36 | TIM10 conf 63
COc1cc2nc(Nc3ccc(C)c(Cl)c3)nc(N)c2cc1OC	none
Cc1onc(-c2ccccc2)c1C(=O)NC(=S)Nc1sc2c(c1C#N)CCCC2	TIM10 inh 54, tim10-1 inh 42 | tim10-1 confirm inactive | TIM10 conf 33
O=C(COC(=O)CN1CCSC1=O)Nc1ccc(F)cc1Cl	none (no result: SKKanGAS inh)
CCOc1ccc(-c2nnc3ccc(SC(C)C)nn23)cc1	TIM10 inh 42, SKKanGAS inh 57, tim10-1 inh 48 | tim10-1 confirm 45 | TIM10 conf 51
Cc1ccc(C)c(NC(=S)NCc2ccc3[nH]c4c(c3c2)CCCC4)c1	TIM10 inh 43, tim10-1 inh 45 | tim10-1 confirm 35 | TIM10 conf 40
COc1ccc(C(=O)NC(=S)N(Cc2ccccc2)Cc2ccccc2)cc1	TIM10 inh 48, SKKanGAS inh 96, tim10-1 inh 47 | tim10-1 confirm 35 | TIM10 conf 39
COc1ccc(NC(=O)CSc2nncc3ccccc23)cc1	none
Nc1[nH]c2cc([N+](=O)[O-])ccc2c1-c1ccccn1	none
Cc1ccc(-n2c(C)cc3c2CC(C)(C)CC3=O)cc1C	none

Assay outcomes deposited in PubChem by several laboratories.
